From PubChem BioAssay
This is a sample that favours compounds with a hit; in the whole collection about 3.6% have one here.
B2AR arrestin ag – qHTS assay of beta-arrestin-biased ligands of beta2-adrenergic receptor: NCGC Sytravon Library Screen | Beta-2 adrenergic receptor (Homo sapiens), P07550 | HTLA Tango cells, beta-arrestin recruitment, luciferase luminescence, 18 h | Potency, µM (top dose mostly 46.1 µM), usual class: activators | 44,000 tested, under 10 active;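 note: potency is the fitted concentration of half-maximal effect; 0% = DMSO and full agonism = EC100 isoproterenol or metaproterenol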
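Tango cell line, 1% FBS DMEM; cpd titration up to 46 microM; 18 hr, 37 degrees C, 5% CO2. Luciferin/ATP substrate mix added, 15 min RT, luminescence. %Activity, CRC fitting, curve-class categorization.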
GALK inhibitor – qHTS Assay for Inhibitors of Human Galactokinase (GALK): NCGC Sytravon Library Screen; Potency, µM (series often up to 57.5 µM), for inactives: at the top dose activity, negative = inhibition, usual class: inhibitors; 44,000 tested, under 10 active; recombinant GALK, Kinase-Glo ATP luminescence, 1 h;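 note: plate controls were full GALK reaction for no effect and reaction lacking GALK for full effect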
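5 nM GALK with 35 µM ATP and 100 µM galactose in HEPES pH 8.0, MgCl2, NaCl, DTT, BSA; 1 h RT reaction, remaining ATP detected by Kinase-Glo Plus luminescence after 10 min; qHTS concentration series.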
GALC G270D act – A Novel Cell-Based Assay to Identify Small Molecules for B -Galactocerebrosidase. 45,000 compounds, 0.1% hits. Potency, µM (highest dose often 57.5 µM), usual class: activators. 145M-Twi-hGALC-G270D cells (Twitcher mouse brain line with human GALC G270D), HMU-beta-Gal fluorescence, 48 h. P54803; note: potency is the fitted concentration of half-maximal effect; 0% is about no effect; nearly all actives have a fitted effect of over 65% in size
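Live 145M-Twi cells (Twitcher mouse brain-derived, GALC-null) stably expressing human GALC-G270D, with a wild-type GALC line, were compound-treated. Residual GALC activity was then read as fluorescence from 0.1 mM final HMU-β-gal at pH 5.2; higher signal means activation.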
TSG101-PTAP inh – qHTS Validation Assay for Inhibitors of HIV-1 Budding by Blocking the Interaction of PTAP/TSG101: Sytravon Library Screen. Tumor susceptibility gene 101 protein (Homo sapiens), Q99816. Fluorescence polarization, FITC-PTAP peptide/Tsg101, 20 min. Potency, µM (titrated, usually from 115 µM), hits mostly inhibitors. 44,000 tested, under 10 active; note: potency is the fitted concentration of half-maximal effect; 0% is about no effect
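Fluorescence polarization: Tsg101 binding domain (10 uM final) in 10 mM HEPES pH 7.5, 0.15 M NaCl, 0.01% Tween 20, 3 mM EDTA, 0.1 mM TCEP; compounds pinned; FITC-PTAP peptide 50 nM final; 20 min, r.t.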
NTMT1 inh – Primary qHTS for Inhibitors of N-terminal methyltransferase 1 (NTMT1): MTaseGlo Assay; N-terminal Xaa-Pro-Lys N-methyltransferase 1 (Homo sapiens), Q9BV86; NTMT1 MTase-Glo SAH luminescence, purified enzyme; Potency, µM (top dose mostly 114 µM), for the others: at the highest dose activity change, negative = inhibition, actives largely listed as inhibitors; 59,000 compounds, 2.5% hits; AID 1645870, 2021;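 note: potency is the fitted concentration of half-maximal effect; plate controls were DMSO vehicle for no effect and no enzyme for full effect; nearly all actives have a fitted effect of over 65% in size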
DRV1 agonist – qHTS for Agonists of Human Resolvin D1 Receptor DRV1; 48,000 compounds, 2.5% hits; CHO-K1 GPR32 beta-arrestin PathHunter luminescence, 90 min; zero percent set by DMSO-only wells; activation, % at 76.9 µM; AID 1346428, 2018; Probable G-protein coupled receptor 32 (Homo sapiens), O75388;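 active = activation of at least 60% and not above a set upper limit, about 1 call in 100 departs from these limits; inconclusive = activation of 40% to 60%, or above that upper limit; inactive = activation under 40%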; note: 0% is about no effect
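Agonism was scored as beta-arrestin recruitment to ProLink-fused GPR32 in stably transfected CHO-K1 cells, giving a chemiluminescent beta-Gal signal; compounds were incubated 90 min at 37 °C.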
CLK4 inh-1 – Confirmation Assay for Inhibitors of CDC-like Kinase 4 (Kinase-Glo Assay): SAR round 2. recombinant Clk4, Kinase-Glo ATP luminescence, 4.5 h. shares compounds with NTMT1 inh. 90 compounds, 90% hits. AID 493204, 2011. Potency, µM (series often up to 76.9 µM), for the others: at the top dose activity, negative = inhibition, hits mostly inhibitors
Target sequence (Q9HAZ1 whole entry, looked up): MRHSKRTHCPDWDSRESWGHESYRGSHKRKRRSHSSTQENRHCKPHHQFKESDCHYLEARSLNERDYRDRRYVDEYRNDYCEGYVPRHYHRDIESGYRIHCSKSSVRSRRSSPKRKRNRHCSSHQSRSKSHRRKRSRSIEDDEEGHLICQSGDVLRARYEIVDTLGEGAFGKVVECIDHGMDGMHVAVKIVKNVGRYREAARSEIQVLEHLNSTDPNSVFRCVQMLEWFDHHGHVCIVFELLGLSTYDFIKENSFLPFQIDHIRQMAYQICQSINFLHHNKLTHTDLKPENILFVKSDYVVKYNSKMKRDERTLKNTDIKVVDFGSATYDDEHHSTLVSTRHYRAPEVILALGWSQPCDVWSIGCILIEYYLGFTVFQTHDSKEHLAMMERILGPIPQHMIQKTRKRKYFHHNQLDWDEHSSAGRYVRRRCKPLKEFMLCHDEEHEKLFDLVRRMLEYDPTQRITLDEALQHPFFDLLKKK
CLK4 inh-2 – Kinase Inhibition Study on Inhibitors of CDC-like Kinase 4 (Reaction Biology data): SAR round 2. shares compounds with NTMT1 inh. Reaction Biology kinase assay, 10 uM ATP. Potency, µM, most hits filed as inhibitors. 65 compounds, 100% hits; calls by dose curve
DYRK1A inh – Kinase Inhibition Study on Inhibitors of Dyrk1a (Reaction Biology data) | 65 compounds, 90% hits | Potency, µM, hits mostly inhibitors | Reaction Biology kinase assay, 10 uM ATP | shares compounds with NTMT1 inh | AID 504424, 2011;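 active = compounds that showed inhibition of Dyrk1a and received a fitted potency; inactive = compounds that showed no inhibition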
CLK2 inh – Kinase Inhibition Study on Inhibitors of CDC-like Kinase 2 (Reaction Biology data); 65 compounds, 90% hits; Potency, µM, most hits filed as inhibitors; Reaction Biology kinase assay, 10 uM ATP; shares compounds with NTMT1 inh;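 active = compound that inhibits Clk2 kinase in the dose series, with an IC50 potency reported; inactive = no inhibition seen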
CLK3 inh – Kinase Inhibition Study on Inhibitors of CDC-like Kinase 3 (Reaction Biology data); shares compounds with NTMT1 inh; recombinant CLK3 kinase assay, 10 uM ATP; Potency, µM, hits mostly inhibitors; 65 compounds, 40% hits; AID 504428, 2011;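 active = compounds that inhibited Clk3 enough in the ten-dose series to give a half-maximal potency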
DYRK1B inh – Kinase Inhibition Study on Inhibitors of Dyrk1b (Reaction Biology data). shares compounds with NTMT1 inh. Recombinant Dyrk1b kinase assay, 10 uM ATP. Potency, µM, actives largely listed as inhibitors. 65 compounds, 80% hits. AID 504429, 2011;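 active = compounds whose dose response shows an inhibitor phenotype against the kinase Dyrk1b; inactive = compounds showing no inhibitor phenotype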
CLK1 inh – Kinase Inhibition Study on Inhibitors of CDC-like Kinase 1 (Reaction Biology data); shares compounds with NTMT1 inh; recombinant Clk1 kinase assay, 10 uM ATP; Potency, µM, usual class: inhibitors; 65 compounds, 90% hits;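 active = compounds that block the splicing kinase Clk1 enough to give a fitted half-inhibition concentration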
NNMT inh – Counterscreen qHTS for Inhibitors of N-terminal methyltransferase 1 (NTMT1): NNMT MTaseGlo assay; Potency, µM (series often up to 57.1 µM), for inactives: at the highest dose activity, negative = inhibition, hits mostly inhibitors; NNMT MTase-Glo luminescence, SAH detection; AID 1645878, 2021; 120 compounds, 10% hits; shares compounds with NTMT1 inh
Target sequence (P40261 whole entry, looked up): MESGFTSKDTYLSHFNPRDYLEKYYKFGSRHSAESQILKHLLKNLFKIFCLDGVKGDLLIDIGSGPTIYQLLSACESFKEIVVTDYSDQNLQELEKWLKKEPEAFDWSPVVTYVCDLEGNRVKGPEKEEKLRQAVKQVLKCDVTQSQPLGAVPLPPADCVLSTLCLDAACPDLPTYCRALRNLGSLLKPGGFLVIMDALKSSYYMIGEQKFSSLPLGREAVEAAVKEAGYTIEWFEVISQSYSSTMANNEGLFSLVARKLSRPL
* marks the source's active call; other numbers are inactive results; ! = a repeat was not active; [ ] = dose if it differs, or a comment. Unless noted, calls come from the whole dose curve; as a rule, active = well fitted curve in the direction sought with a large enough effect; inconclusive = small, poorly fitted or top-dose-only effect, or another doubt; inactive = no such curve, though single readings can be large; an effect the other way counts as inactive or inconclusive.

Cc1cc(C)cc(NC(=O)CN(C)S(=O)(=O)c2ccc3[nH]c4c(c3c2)CCCC4)c1 was read as B2AR arrestin ag inactive, GALK inhibitor -4%, GALC G270D act inactive, TSG101-PTAP inh inactive, NTMT1 inh inconclusive and DRV1 agonist 15.
O=C(C(Cc1cccc(C(F)(F)F)c1)NS(=O)(=O)c1cc(F)c2c(c1)CCNC2)N1CCCC1 (stereo not drawn) was read as NTMT1 inh 7%[57.5 µM].
For COc1ccc(-c2ccc3ncc4c(c3c2)n(-c2ccc(N3CCNCC3)c(C(F)(F)F)c2)c(=O)n4C)cn1 the results were NTMT1 inh 16µM*! and NNMT inh -18%.
`Cc1csc(CNc2ncnc3ccc(-c4ccc(C(=O)O)o4)cc23)n1` gave NTMT1 inh -2%[57.5 µM], CLK4 inh-1 0.37µM*, CLK4 inh-2 1*, DYRK1A inh 46µM*, CLK2 inh 9.5µM*, CLK3 inh inactive, DYRK1B inh 13µM* and CLK1 inh 16µM*.
`CC(O)c1ccc(-c2ccc3ncnc(N4CCOCC4)c3c2)o1` (stereo not drawn) gave NTMT1 inh inconclusive, CLK4 inh-1 0.41µM*, CLK4 inh-2 1.9*, DYRK1A inh 29µM*, CLK2 inh 19µM*, CLK3 inh inactive, DYRK1B inh 45µM* and CLK1 inh 9µM*.
For Cc1ccc(CNc2ncnc3ccc(-c4ccc(C(=O)O)o4)cc23)o1 the results were CLK4 inh-1 0.073µM*, CLK4 inh-2 0.1*, DYRK1A inh 17µM*, CLK2 inh 1.4µM*, CLK3 inh inactive, DYRK1B inh 4.9µM* and CLK1 inh 1.6µM*.
Screening Cn1cc(-c2nc3cnc(N4CCNCC4)nc3n(Cc3ccc(F)cc3)c2=O)c2ccccc21 returned CLK4 inh-1 inconclusive.
Screening COC(=O)[C@H](O)[C@H]1C(C)(C)[C@H](OC(C)=O)[C@@]2(O)C(=O)[C@]1(C)C1CC[C@]3(C)C(CC(=O)O[C@H]3c3ccoc3)[C@]13O[C@@H]32 (stereo partly drawn) returned NTMT1 inh 8%[29.8 µM].
Screening CC(C)Oc1cccc(NC(=O)C2CCN(S(=O)(=O)Cc3ccccc3)CC2)c1 returned B2AR arrestin ag inactive, GALK inhibitor 3%, TSG101-PTAP inh inactive and DRV1 agonist -3.
Screening CCC(=O)N1CCOc2c(cc(-c3cc(OC)cc(OC)c3)cc2C(=O)N[C@H]2CCCN(C)C2)C1 returned NTMT1 inh -17%.
O=C(NCCN1CCN(c2cccc3c2OCCO3)CC1)c1ccc(F)cc1 was read as NTMT1 inh 2%[57.5 µM].
Screening CN(CC1CCCCO1)c1ncnc2ccc(-c3ccc4c(c3)OCO4)cc12 (stereo not drawn) returned CLK4 inh-1 0.073µM*.
`C=C(C)C1CCC(C)C12CC(O)C1(C)OC1C2OC(=O)C(N)CCC(=O)O` (stereo not drawn) gave NTMT1 inh 0%[29.8 µM].
Screening CC(C)(C)c1ccc(-c2nc(SCCCOc3ccccc3)n3[nH]c(=O)cc3n2)cc1 returned B2AR arrestin ag inactive, GALK inhibitor -3%, GALC G270D act inactive, TSG101-PTAP inh inactive, NTMT1 inh inconclusive and DRV1 agonist -20.
O=C(Nc1ccc2oc(-c3cccnc3)nc2c1)c1ccc(-c2ccccc2)o1 was read as B2AR arrestin ag inactive, GALK inhibitor 0%, GALC G270D act inactive, TSG101-PTAP inh inactive, NTMT1 inh inconclusive and DRV1 agonist -1.
For CC(C)(C)Cn1c(N)nc2ccc(-c3[nH]c(C(C)(C)C)nc3-c3ccc(F)cc3)nc21 the results were NTMT1 inh 13µM* and NNMT inh 14µM*.
Screening CC(C)c1ccccc1-c1ncc(N(C)C)c(NCc2ccc(-c3cccnc3)cc2)n1 returned NTMT1 inh 13%[57.5 µM].
O=C(O)c1ccc(-c2ccc3ncnc(N4CCOCC4)c3c2)o1 was read as NTMT1 inh -1%, CLK4 inh-1 0.65µM*, CLK4 inh-2 3*, DYRK1A inh 45µM*, CLK2 inh 33µM*, CLK3 inh inactive, DYRK1B inh 34µM* and CLK1 inh 46µM*.
Screening CN(C)CCCn1cc(C2=C(c3c[nH]c4ccccc34)C(=O)NC2=O)c2ccccc21 returned NTMT1 inh 25µM* and NNMT inh inconclusive.
For CC1CC1C(=O)Nc1ccc([S+](=O)([O-])Nc2nccs2)cc1 (stereo not drawn) the results were NTMT1 inh -25%[57.5 µM].
